# Bioassay records: PubChem, Broad Institute
# Sampled rows, rich in hits. Any-hit rate of the full collection: about 3.4%.
# HSF1 inh = HSF1 inhibition. NIH3T3-HGL HSE-luciferase, MG132-induced, luminescence 8 h; active compounds read low. activity change, negative = inhibition, % at 7.5 µM (by protocol). 0.77% of 300,000 active. AID 2098;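 active means more than half of replicate wells show activity change below -50%, luminescence cut by over half; inconclusive means some wells, but at most half, below -50%; inactive means no replicate well below -50%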;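 further: luciferase reports HSF-1 transcriptional activity via heat shock element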
# HSF1 activator = increases HSF-1 driven luciferase reporter signal; activation, % at 9 µM; 1.7% of 300,000 active; NIH3T3-HGL HSF-1 luciferase reporter, MG132, 8 h; 100% = twice DMSO control signal; AID 504408;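 active means mean replicate activation of at least 50% with a set share of replicates each reaching 50%; inconclusive means only one of those two conditions met; inactive means mean below 50% and too few replicates reaching it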
# esBAF inh = blocks esBAF chromatin remodeling in mouse ES cells; AID 602393; 2% of 350,000 active; reporter increase, % at 12.5 µM; Bmi1-luciferase knock-in reporter, 24 h; 100% = twice the neutral-well signal; in the data active means activation above about 40%; inconclusive means no clear call, values can overlap the other calls;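 further: a rise in the Bmi1 reporter signal indicates esBAF inhibition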
# Vif inh = HIV Vif inhibition. 0.35% of 340,000 active. HEK293T cells, Vif self-association by quenched fluorescence, imaging, 24 h. inhibition, % at 7.49 µM; in the data active means inhibition above about 50%, passing the limit was not always enough; inconclusive means no clear call, values can overlap the other calls; inactive means below about 31%
# Numbers stand for hits; 0 = inactive; ? = inconclusive; - = no result given.
SMILES,HSF1 inh,HSF1 activator,esBAF inh,Vif inh
CC(C)NC(=O)N1C[C@H]2[C@@H](c3ccccc31)[C@H](CO)N2Cc1ccccc1,-,-,0,-
COc1ccc(-c2cc(C(=O)Nc3cnn(Cc4ccccc4C)c3)no2)cc1OC,0,0,0,86
O=[N+]([O-])c1ccc(-c2cn(-c3ccccc3)c(=S)[nH]2)cc1,0,0,-,0
CC(C)C(=O)Nc1ccc2c(c1)C(=O)N(C)[C@H]1CC[C@H](CC(=O)Nc3ccccc3F)O[C@@H]1CO2,-,-,0,-
COc1ccc(-c2ccc(-c3noc(C)n3)c(OC)n2)cc1,0,0,?,-
COc1ccc(C=O)cc1Cn1ccnc1C,-77.1,0,-,0
N#C/C(=C\c1cn(Cc2cccc(F)c2)c2ccccc12)C(=O)NCc1ccco1,0,68,-,0
Cc1ccc(/C(C#N)=C\c2ccc(N3CCOCC3)o2)cc1,0,76,0,0
Fc1ccccc1CSc1nnc(-c2ccccc2)o1,0,0,0,0
NC(=O)c1ccsc1NC(=O)C1CCCN1S(=O)(=O)c1ccc(Cl)cc1 (centres undefined),0,0,0,0
CC(=O)Nc1sc(N/N=C\c2ccccc2F)nc1-c1cccs1,0,0,-,0
Cc1ccc(Nc2nc(N)nc(CC#N)n2)cc1,0,0,69.5,0
CCN1CCN(CCCNc2ncnc3nc[nH]c23)CC1,-86.9,0,0,0
CCNC(=O)C[C@H]1CC[C@@H]2[C@@H](COc3ccc(NC(=O)c4cccs4)cc3C(=O)N2C)O1,-,-,0,-
C[C@@H]1CN([C@H](C)CO)C(=O)c2cccc(NC(=O)Nc3cccc4ccccc34)c2O[C@H]1CN(C)S(=O)(=O)c1ccc(Cl)cc1,-,-,0,-
COc1ccc(CN2CCC(C(=O)Nc3ccc(Oc4cccnc4)cc3)CC2)c(C)c1C,-82.8,0,0,0
Cc1ccc(N=Nc2ccc(N)cc2C)c(S(N)(=O)=O)c1,0,0,0,0
Cc1ccc(-c2nc(NCc3ccco3)n(C(=O)c3ccco3)n2)cc1,0,0,59.7,0
O=C(COC(=O)c1ccc(O)cc1O)Nc1ccc2c(c1)OCCO2,-,-,83,0
Cc1ccc(C(=O)NNC(=O)c2cccc(C)c2)cc1,0,0,41,0
Cc1ccc(Cn2cc(/C=N/Nc3ccc([N+](=O)[O-])cn3)c3ccccc32)cc1,0,0,44.8,0
COc1ccc2nc(COC(=O)c3cccs3)c(C(C)=O)[n+]([O-])c2c1,-53.8,0,-,0
Cc1ccc2oc(=O)n(CC(=O)OC(C)C)c2c1,0,0,0,0
COc1ccc(CNC(=S)Nc2cccc(Cl)c2)cc1,0,0,0,53
Cc1ccc2c(c1)sc1nc(=O)n(-c3ccc(Cl)c(Cl)c3)c(=O)n12,-,-,0,0
SMILES,HSF1 inh,HSF1 activator,esBAF inh,Vif inh
Cc1cc(C(=O)Nc2ccc(OCc3ccccc3)cc2)c(C)o1,0,0,44,0
Cc1ccc(C)c(Cn2nnc(C(=O)Nc3ccc4c(c3)OCCO4)c2N)c1,0,0,64.1,0
O=C(Nc1ccc(N2CCOCC2)c(Cl)c1)c1ccc(Cl)cc1,0,0,45,0
Cc1cc(C)c2nc(N3CCCC(C(=O)NC4CCCC4)C3)sc2c1 (centres undefined),0,0,58,0
N#C/C(=C/c1ccccc1[N+](=O)[O-])c1nc(C2CC2)cs1,0,101,-,0
O=C(CSCC(=O)c1ccc([N+](=O)[O-])cc1)c1ccc([N+](=O)[O-])cc1,-,-,-,0
COc1ccc(CN(C)Cc2c(O)ccc3ccccc23)cc1,0,219,0,0
CCC(C)Sc1nnc(NC(=O)c2ccco2)s1 (centres undefined),0,0,50,0
COCC#Cc1ccc2c(c1)O[C@H](CN(C)C(=O)Nc1ccc(OC)cc1)[C@H](C)CN([C@@H](C)CO)S2(=O)=O,-,-,0,-
Cc1cccc(NC2SC(=O)N(c3ccccc3)C2=O)c1 (centres undefined),0,0,55,0
O=C(NC1CCCCC1)c1ccc([N+](=O)[O-])cc1,-,-,74,0
C[C@H](CO)N1C[C@H](C)[C@@H](CN(C)C(=O)NC2CCCCC2)OCCCC[C@H](C)Oc2ccc(NS(=O)(=O)c3cn(C)cn3)cc2C1=O,-,-,0,-
CC(=O)c1c(C)[nH]c(C(=O)OCC(=O)NCc2ccc(Cl)cc2)c1C,-,-,0,0
COc1ccc(-c2nc3cc([N+](=O)[O-])ccc3o2)cc1,0,59,-,0
CCCNC(=O)C[C@H]1CC[C@H]2[C@@H](COC[C@H](O)CN2C(=O)Nc2ccccc2OC)O1,-,-,0,-
CCC(C)c1ccccc1NC(=O)c1cc(C)no1 (centres undefined),0,59,0,0
COCC(=O)N(C[C@@H]1N[C@@H](CO)[C@H]1c1ccc(C2=CCCCC2)cc1)C(C)C,-,-,0,-
CN(C)Cc1cn(CC[C@@H]2CC[C@H](NS(=O)(=O)c3ccc(-c4ccccc4)cc3)[C@@H](CO)O2)nn1,-,-,0,-
COc1ccc(CNC(=O)c2nc(S(=O)(=O)Cc3ccccc3)ncc2Cl)cc1,0,247.9,0,0
Nc1c(C(=O)Nc2ccccc2)nnn1-c1ccc2c(c1)OCCO2,0,0,0,0
CC(=O)OCCNc1cc(N2CCN(C)CC2)c2noc3c2c1C(=O)c1ccccc1-3,-,-,0,0
CO[C@@H]1CN(C)C(=O)c2cc(NS(C)(=O)=O)ccc2OC[C@H](C)N(Cc2cncnc2)C[C@@H]1C,-,-,0,-
Cc1nc(Nc2ccccc2)sc1C(=O)c1ccccc1,0,0,-,0
CCOc1cc2[nH]c(=S)n(CCCC(=O)NCc3ccco3)c(=O)c2cc1OCC,0,0,0,0
C=CCOC(=O)C1=C(C)Nc2nc3ccccc3n2C1c1ccncc1 (centres undefined),0,62.0,-,0
SMILES,HSF1 inh,HSF1 activator,esBAF inh,Vif inh
CS(=O)(=O)N1[C@@H](C#N)[C@H](c2ccc(C#CC3CCCC3)cc2)[C@@H]1CO,-,-,0,-
O=C(c1ccco1)N1CCN(Cc2c(Cl)cccc2Cl)CC1,0,0,59,0
Cc1ccccc1NC(=O)C(=Cc1ccc(C(=O)O)cc1)C(=O)Nc1ccccc1C,0,146.1,-,?
Cc1sc(NC(=O)C2CCCCC2)c(C#N)c1-c1ccccc1,0,?,92.8,-
CSc1ccccc1-c1nnc(-c2ccc(Cl)c(Cl)c2)o1,0,0,0,0
CN(C)C(=O)C[C@H]1CC[C@@H]2[C@H](COc3ccc(NC(=O)c4ccc(F)cc4)cc3C(=O)N2C)O1,-,-,0,-
Cc1ccc(-c2noc(-c3ccccc3C(=O)N3CCN(C)CC3)n2)cc1,0,0,63.7,0
CS(=O)(=O)Nc1ccc2c(c1)[C@@H]1C[C@@H](CC(=O)NCc3ccc(-c4ccccc4)cc3)O[C@@H](CO)[C@@H]1O2,-,-,0,-
Cc1nc2ccc(NC(=O)Cc3cccs3)cc2s1,0,0,71,0
CNC(=O)c1[nH]nc2c1CCc1cc(OC)ccc1-2,0,0,0,0
Clc1ccc(-c2nnc(-c3ccc(Br)o3)o2)c(Cl)c1,0,60,0,0
COc1ccc(NC(=O)Nc2ccccc2OC)cc1,0,0,48,-
COc1ccc(CN(C)C[C@@H]2OCCCC[C@@H](C)Oc3ccc(NC(=O)Nc4ccc(F)cc4)cc3C(=O)N([C@@H](C)CO)C[C@@H]2C)cc1,-,-,0,-
